According to PubChem BioAssay (EPA / NIEHS):
Active and inactive are the calls of the source. The calls were made as follows: active = hit-call score of the fitted dose curve at least 0.9, where 1 is the maximum; inactive = score below 0.9.

The compounds below were run on Collagen III, COL3A1 (gene 1281) (assay: BSK_hDFCGF_CollagenIII: BioMAP Diversity Plus: hDFCGF Assay for Collagen III Biomarker Activity (AID 2283056)). Settings: primary human foreskin fibroblasts; actives raise or lower the signal.
Procedure, shortened: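 hDFCGF primary human dermal fibroblasts; 24 h chemical exposure; collagen III by ELISA; bidirectional curve fit vs DMSO baseline (gain or loss of signal).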

SMILES | outcome | AC50
CCCCOC(=O)CC(CC(=O)OCCCC)(OC(C)=O)C(=O)OCCCC | inactive | 
OC12N=C(c3ccccc3)SC1Cc1cc(Cl)ccc12 (stereo not given) | inactive | 
CCCCCCCCCCCC[N+](C)(C)C |  | 2.57 µM (active)
Clc1ccccc1C(c1ccccc1)(c1ccccc1)n1ccnc1 |  | 5.5 µM (active)
O=C=NCCCCCCN=C=O | inactive | 
CCCCCc1ccc(N)cc1 | inactive | 
C[C@]12CC[C@@H]3c4ccc(O)cc4CC[C@H]3[C@@H]1CCC2=O | inactive | 
O=c1c(-c2ccc(O)cc2)coc2cc(O)cc(O)c12 | inactive | 
C[C@]12CC[C@@H]3c4ccc(O)cc4CC[C@H]3[C@@H]1CC[C@H]2O |  | 12 µM (active)
CCCCCCCCCCCO |  | 31.6 µM (active)
Oc1ccc2ccccc2c1 | inactive | 
O=C1c2ccccc2C(=O)N1CCc1noc(-c2ccc(CN3CCCCCC3)s2)n1 | inactive | 
CCO[Si](CCCNC(N)=O)(OCC)OCC | inactive | 
CCCOC(=O)c1cc(O)c(O)c(O)c1 | inactive | 
CCCCCCCCCC(=O)O | inactive | 
CN(C[C@@H](CC[N+]12CCC(C3CCCCC3)(CC1)CC2)c1ccc(Cl)c(Cl)c1)C(=O)c1cc(C(F)(F)F)cc(C(F)(F)F)c1 |  | 7.21 µM (active)
Cc1cn([C@H]2C[C@H](N=[N+]=[N-])[C@@H](CO)O2)c(=O)[nH]c1=O | inactive | 
Cc1cc(F)ccc1-c1cc(N2CC[C@@H](O)[C@H]2CO)ncc1N(C)C(=O)C(C)(C)c1cc(C(F)(F)F)cc(C(F)(F)F)c1 |  | 24.1 µM (active)
CC[C@@H]1C[C@H](N(Cc2cc(C(F)(F)F)cc(C(F)(F)F)c2)C(C)=O)c2cc(C(F)(F)F)ccc2N1C(=O)OC(C)C | inactive | 

SMILES | outcome | AC50
CC(=O)N1CCN(c2ccc(OC[C@H]3CO[C@](Cn4ccnc4)(c4ccc(Cl)cc4Cl)O3)cc2)CC1 |  | 14 µM (active)
CCCCCCCC[Si](OCC)(OCC)OCC |  | 20 µM (active)
O=C1CCC(C2CCCCC2)CC1 |  | 20.7 µM (active)
CN1C(=O)N(c2ccccc2Br)Cc2cnc(Nc3ccc4c(c3)OCC(CO)O4)nc21 (stereo not given) | inactive | 
CN(C)c1ccc(C(=C2C=CC(=[N+](C)C)C=C2)c2ccc(N(C)C)cc2)cc1 |  | 0.148 µM (active)
CCCCCCCCCCCCO |  | 15.4 µM (active)
CCCC(=O)OCCC(C)C | inactive | 
c1ccc2n[nH]nc2c1 | inactive | 
O=CCCCC=O |  | 33.6 µM (active)
COc1ccc2cc(S(=O)(=O)N[C@H](CC(=O)N[C@H](Cc3ccc(CN4[C@H](C)CCC[C@@H]4C)cc3)C(=O)N(C)C(C)C)c3ccc4c(c3)OCO4)ccc2c1 |  | 2.07 µM (active)
Cc1ccc2oc(CN(Cc3ccccc3)C(=O)Nc3c(F)cc(F)cc3F)c(-c3ccc(Cl)cc3)c2c1 | inactive | 
O=c1ccc2ccccc2o1 | inactive | 
Cc1ncc(CO)c(CO)c1O | inactive | 
Cc1cccc2ccccc12 | inactive | 
CCCCCCCCN(C)CCCCCCCC | inactive | 
Cc1occc1C(=O)Nc1ccc(C(=O)N2CCC(F)(F)/C(=C\C(=O)N3CCC(N4CCCCC4)CC3)c3ccccc32)cc1 | inactive | 
CC[C@H](NC(=O)c1cc(F)ccc1NS(=O)(=O)c1cccc2cccnc12)c1ccccc1 |  | 8.58 µM (active)
Cc1ccc(C(C)C)cc1 | inactive | 

These compounds were tested on Interleukin-8 (IL8), CXCL8 (gene 3576) (assay: BSK_hDFCGF_IL8: BioMAP Diversity Plus: hDFCGF Assay for Interleukin-8 (IL8) Biomarker Activity (AID 2283058)). Settings: primary human foreskin fibroblasts; actives raise or lower the signal.
Procedure, shortened: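 ELISA read-out of IL-8 from primary human foreskin fibroblast cultures taken 24 h after dosing; values are bidirectional fits relative to DMSO vehicle.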

SMILES | outcome | AC50
CCCCOC(=O)CC(CC(=O)OCCCC)(OC(C)=O)C(=O)OCCCC | inactive | 
OC12N=C(c3ccccc3)SC1Cc1cc(Cl)ccc12 (stereo not given) | inactive | 
CCCCCCCCCCCC[N+](C)(C)C |  | 29.9 µM (active)
Clc1ccccc1C(c1ccccc1)(c1ccccc1)n1ccnc1 |  | 9.77 µM (active)
O=C=NCCCCCCN=C=O | inactive | 
CCCCCc1ccc(N)cc1 | inactive | 
O=C(OCCCCCCOC(=O)c1ccccc1)c1ccccc1 | inactive | 
C[C@]12CC[C@@H]3c4ccc(O)cc4CC[C@H]3[C@@H]1CCC2=O | inactive | 
O=c1c(-c2ccc(O)cc2)coc2cc(O)cc(O)c12 | inactive | 
C[C@]12CC[C@@H]3c4ccc(O)cc4CC[C@H]3[C@@H]1CC[C@H]2O | inactive | 
CCCCCCCCCCCO |  | 32.4 µM (active)
Oc1ccc2ccccc2c1 | inactive | 
O=C1c2ccccc2C(=O)N1CCc1noc(-c2ccc(CN3CCCCCC3)s2)n1 | inactive | 
CCO[Si](CCCNC(N)=O)(OCC)OCC | inactive | 
CCCOC(=O)c1cc(O)c(O)c(O)c1 | inactive | 
CCCCCCCCCC(=O)O | inactive | 
CN(C[C@@H](CC[N+]12CCC(C3CCCCC3)(CC1)CC2)c1ccc(Cl)c(Cl)c1)C(=O)c1cc(C(F)(F)F)cc(C(F)(F)F)c1 |  | 9.76 µM (active)
Cc1cn([C@H]2C[C@H](N=[N+]=[N-])[C@@H](CO)O2)c(=O)[nH]c1=O | inactive | 
Cc1cc(F)ccc1-c1cc(N2CC[C@@H](O)[C@H]2CO)ncc1N(C)C(=O)C(C)(C)c1cc(C(F)(F)F)cc(C(F)(F)F)c1 |  | 18.4 µM (active)

SMILES | outcome | AC50
CC[C@@H]1C[C@H](N(Cc2cc(C(F)(F)F)cc(C(F)(F)F)c2)C(C)=O)c2cc(C(F)(F)F)ccc2N1C(=O)OC(C)C | inactive | 
CC(=O)N1CCN(c2ccc(OC[C@H]3CO[C@](Cn4ccnc4)(c4ccc(Cl)cc4Cl)O3)cc2)CC1 |  | 33.5 µM (active)
CCCCCCCC[Si](OCC)(OCC)OCC | inactive | 
O=C1CCC(C2CCCCC2)CC1 |  | 32.5 µM (active)
CN1C(=O)N(c2ccccc2Br)Cc2cnc(Nc3ccc4c(c3)OCC(CO)O4)nc21 (stereo not given) |  | 16.1 µM (active)
CN(C)c1ccc(C(=C2C=CC(=[N+](C)C)C=C2)c2ccc(N(C)C)cc2)cc1 |  | 6.66 µM (active)
CCCCCCCCCCCCO |  | 37.4 µM (active)
CCCC(=O)OCCC(C)C | inactive | 
c1ccc2n[nH]nc2c1 | inactive | 
O=CCCCC=O |  | 36.9 µM (active)
COc1ccc2cc(S(=O)(=O)N[C@H](CC(=O)N[C@H](Cc3ccc(CN4[C@H](C)CCC[C@@H]4C)cc3)C(=O)N(C)C(C)C)c3ccc4c(c3)OCO4)ccc2c1 | inactive | 
Cc1ccc2oc(CN(Cc3ccccc3)C(=O)Nc3c(F)cc(F)cc3F)c(-c3ccc(Cl)cc3)c2c1 | inactive | 
O=c1ccc2ccccc2o1 | inactive | 
Cc1ncc(CO)c(CO)c1O | inactive | 
Cc1cccc2ccccc12 | inactive | 
CCCCCCCCN(C)CCCCCCCC | inactive | 
Cc1occc1C(=O)Nc1ccc(C(=O)N2CCC(F)(F)/C(=C\C(=O)N3CCC(N4CCCCC4)CC3)c3ccccc32)cc1 | inactive | 
CC[C@H](NC(=O)c1cc(F)ccc1NS(=O)(=O)c1cccc2cccnc12)c1ccccc1 | inactive | 
Cc1ccc(C(C)C)cc1 | inactive | 
